Experimental findings from PubChem BioAssay (NCI) are described below.

Some test systems named below: NCI-H23 lung; NCI-H226 lung; NCI-H322M lung; HOP-62 NSCLC; NCI-H460 lung; HOP-92 NSCLC; NCI-H522 lung; A549/ATCC NSCLC; 786-0 renal; COLO 205 colon.
What all share (experiment): NCI-60 one-dose screen, 48 h (100 = growth as untreated, 0 = no growth, -100 = all killed)
Details in all cases: 10 µM unless noted

The panel holds about 83,000 compounds, 20% with a hit somewhere; the sample as a whole holds those more often.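 Single-concentration screen, 48 h exposure, 96-well plates. Endpoint: percent growth. Below 10 = active.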 A number with no mark means an inactive call. Calls of active or inactive are those of the source.

Take `C=COC(=O)CCOCC(CC)CCCC` (stereo not given): the growth in the assay with NCI-H23 lung was 105%; in the assay with NCI-H226 lung it was 98.7%; with NCI-H322M lung, 98.7%; in the assay on HOP-62 NSCLC, 97.3%; in the assay with NCI-H460 lung, 106%; in the assay on HOP-92 NSCLC, 111%. The growth was 109% in the assay on NCI-H522 lung, 89.6% in the assay with A549/ATCC NSCLC, 91.2% with 786-0 renal and 111% in the assay with COLO 205 colon.
In the case of `CCCCCC/C=C\CCCCCCCCCc1cc(O)cc(OC)c1O`, the growth in the assay with NCI-H23 lung was 11.2%; with NCI-H226 lung, 24.2%; in the assay with NCI-H322M lung, 4.07% (active); with HOP-62 NSCLC, 21.8%; in the assay with NCI-H460 lung, 8.62% (active); in the assay on HOP-92 NSCLC, -45% (active). Further, the growth was -76.8% (active) with NCI-H522 lung, 16.8% in the assay on A549/ATCC NSCLC, 10.6% in the assay with 786-0 renal and -65.3% (active) in the assay on COLO 205 colon.
Take `NNC(=O)c1ccccc1N`: the growth with NCI-H23 lung was 101%; in the assay on NCI-H226 lung, 114%; with NCI-H322M lung it was 118%; with HOP-62 NSCLC, 90.6%; with NCI-H460 lung, 118%; with HOP-92 NSCLC, 86.4%. For the same compound, the growth with NCI-H522 lung is 130%; with A549/ATCC NSCLC, 120%; with 786-0 renal, 96.9%; in the assay on COLO 205 colon, 133%.
`COC1C(=O)CCC2(CO2)C1(O)C1(C)OC1CCC(C)C` (stereo not given): the growth in the assay on NCI-H23 lung was 69.5%; in the assay on NCI-H226 lung, 85.2%; with NCI-H322M lung it was 76.8%; in the assay on HOP-62 NSCLC, 71.5%; in the assay on NCI-H460 lung, 20.5%; with HOP-92 NSCLC it was 67.5%. Further, the growth with NCI-H522 lung was 62.8%; in the assay on A549/ATCC NSCLC, 56.2%; with 786-0 renal, 81.2%; in the assay on COLO 205 colon it was 65.9%.
For the compound `NNc1ncnc2c1ncn2C1OC(CO)C(O)C1O` (stereo not given), the growth with NCI-H23 lung was 66%; in the assay with NCI-H226 lung, 55.8%; in the assay with NCI-H322M lung, 40%; in the assay with HOP-62 NSCLC, 15%; in the assay on NCI-H460 lung, 2.13% (active); in the assay on HOP-92 NSCLC, 34.9%. The growth in the assay with NCI-H522 lung was 20.1%; in the assay with A549/ATCC NSCLC, 18%; with 786-0 renal, 35.9%; in the assay on COLO 205 colon, 40.4%.
For `N#CCCN1C(=O)CCC1C(=O)O` (stereo not given), the growth with NCI-H23 lung was 109%; with NCI-H226 lung it was 113%; with NCI-H322M lung it was 112%; in the assay on HOP-62 NSCLC it was 119%; in the assay with NCI-H460 lung, 107%; in the assay with HOP-92 NSCLC it was 109%. The growth was 85% in the assay with NCI-H522 lung, 103% in the assay with A549/ATCC NSCLC, 107% in the assay on 786-0 renal and 115% with COLO 205 colon.
On to `Nc1ccc(F)cc1F`, for which the growth is 103% in the assay with NCI-H23 lung; 94.8% with NCI-H226 lung; 97.4% with NCI-H322M lung; 109% with HOP-62 NSCLC; 105% with NCI-H460 lung; 77.4% with HOP-92 NSCLC. Also, the growth was 102% in the assay with NCI-H522 lung, 105% in the assay on A549/ATCC NSCLC, 98.6% in the assay with 786-0 renal and 110% in the assay on COLO 205 colon.
Consider `CSc1nc2[nH]ncc2c(=O)[nH]1`, for which the growth is 94.8% in the assay with NCI-H23 lung; 91.4% in the assay with NCI-H226 lung; 108% in the assay on NCI-H322M lung; 101% with HOP-62 NSCLC; 98.8% in the assay on NCI-H460 lung; 106% with HOP-92 NSCLC. Further, the growth in the assay with NCI-H522 lung was 99.9%; with A549/ATCC NSCLC, 111%; with 786-0 renal, 101%; in the assay on COLO 205 colon, 107%.
Take `CCC(C)C1CCC(O)CC1` (stereo not given): the growth was 96.3% in the assay on NCI-H23 lung; 101% in the assay on NCI-H226 lung; 100% with NCI-H322M lung; 110% in the assay with HOP-62 NSCLC; 108% in the assay on NCI-H460 lung; 102% with HOP-92 NSCLC. For the same compound, the growth in the assay on NCI-H522 lung was 101%; with A549/ATCC NSCLC, 103%; in the assay on 786-0 renal, 100%; in the assay with COLO 205 colon, 112%.
Consider `CC(C)(C)[Si](C)(C)OCC1OC(n2cnc3c(N)ncnc32)CC1OS(C)(=O)=O` (stereo not given), for which the growth in the assay on NCI-H23 lung was 106%; with NCI-H226 lung, 101%; in the assay on NCI-H322M lung it was 109%; in the assay with HOP-62 NSCLC it was 104%; in the assay with NCI-H460 lung it was 105%; in the assay with HOP-92 NSCLC it was 98.5%. Also, the growth in the assay on NCI-H522 lung is 99%; in the assay with A549/ATCC NSCLC, 99.4%; in the assay with 786-0 renal, 103%; with COLO 205 colon, 110%.
Take `CC(=O)OC(C)c1cccc(C#N)c1` (stereo not given): the growth with NCI-H23 lung is 103%; in the assay on NCI-H226 lung it was 94.7%; in the assay on NCI-H322M lung it was 104%; in the assay with HOP-62 NSCLC it was 94.8%; with NCI-H460 lung, 108%; in the assay with HOP-92 NSCLC, 91.3%. The growth in the assay with NCI-H522 lung is 103%; with A549/ATCC NSCLC, 98.6%; in the assay on 786-0 renal, 104%; in the assay on COLO 205 colon, 113%.
With `CCOP(=O)(NC(c1ccccc1)c1ccccc1)OCC`, the growth is 108% with NCI-H23 lung; 103% in the assay on NCI-H226 lung; 99% in the assay with NCI-H322M lung; 95.5% in the assay with HOP-62 NSCLC; 107% with NCI-H460 lung; 89.7% in the assay with HOP-92 NSCLC. Further, the growth with NCI-H522 lung was 113%; in the assay with A549/ATCC NSCLC it was 106%; in the assay with 786-0 renal, 102%; with COLO 205 colon, 100%.
As for `O=[n+]1ccn([O-])c2ccccc21`, the growth in the assay with NCI-H23 lung is 96%; with NCI-H226 lung, 89.8%; in the assay with NCI-H322M lung it was 104%; in the assay with HOP-62 NSCLC, 95%; in the assay with NCI-H460 lung it was 102%; in the assay with HOP-92 NSCLC, 78.6%. Further, the growth was 118% with NCI-H522 lung, 113% in the assay with A549/ATCC NSCLC, 103% in the assay on 786-0 renal and 100% in the assay with COLO 205 colon.
Take `CC(=O)NC(O)C(Cl)Cl` (stereo not given): the growth in the assay with NCI-H23 lung is 91.8%; in the assay on NCI-H226 lung it was 102%; with NCI-H322M lung, 98.4%; in the assay on HOP-62 NSCLC, 95.6%; in the assay with NCI-H460 lung, 106%; in the assay on HOP-92 NSCLC, 94.9%. For the same compound, the growth was 94% in the assay on NCI-H522 lung, 102% in the assay with A549/ATCC NSCLC, 112% in the assay on 786-0 renal and 98.9% in the assay on COLO 205 colon.
With `Cc1ccc(C)c(CCO)c1`, the growth in the assay with NCI-H23 lung was 117%; in the assay with NCI-H226 lung, 91.8%; in the assay with NCI-H322M lung it was 108%; with HOP-62 NSCLC it was 92.4%; with NCI-H460 lung it was 105%; with HOP-92 NSCLC, 68.3%. Moreover, the growth in the assay on NCI-H522 lung is 97.8%; in the assay with A549/ATCC NSCLC, 92.6%; with 786-0 renal it was 97.2%; in the assay with COLO 205 colon, 105%.
